# GLP-1R inv ag – inverse agonists of human GLP-1 receptor; P43220; HEK293 GLP-1R CRE-luciferase, luminescence, 24 h; GLP-1R form is constitutively active; Potency, µM (series often up to 38.3 µM), for the others: top-dose activity change, negative = inhibition, hits mostly inhibitors; hit rate 1.6% among 410,000; note: % is set by controls: 0 for no effect and ±100 for the full control effect; nearly all actives have a fitted effect of over 55% in size
# Target sequence (P43220 whole entry, looked up): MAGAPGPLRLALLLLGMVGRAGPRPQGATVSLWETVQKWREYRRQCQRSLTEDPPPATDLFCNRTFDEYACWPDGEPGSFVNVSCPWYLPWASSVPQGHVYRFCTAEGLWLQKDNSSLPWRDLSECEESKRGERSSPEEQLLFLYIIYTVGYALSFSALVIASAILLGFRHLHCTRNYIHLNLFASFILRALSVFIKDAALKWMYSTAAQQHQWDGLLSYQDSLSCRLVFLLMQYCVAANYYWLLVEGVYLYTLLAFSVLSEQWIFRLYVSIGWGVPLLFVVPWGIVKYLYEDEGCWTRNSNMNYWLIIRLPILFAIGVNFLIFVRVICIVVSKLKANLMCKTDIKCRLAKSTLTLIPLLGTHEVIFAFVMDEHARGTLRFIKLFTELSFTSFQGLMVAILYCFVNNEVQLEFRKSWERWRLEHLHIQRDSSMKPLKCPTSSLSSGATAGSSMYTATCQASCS
#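 Inverse agonists were sought by their lowering of basal cAMP reporter luciferase output in HEK293 cells stably carrying constitutively active human GLP-1R, after 24 h compound treatment.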
# HEK293 tox – cytotoxic in the GLP-1 receptor inverse agonist counter-screen. HEK293 cAMP-luciferase reporter cells, luminescence, 24 h. Potency, µM (titrated, usually from 38.3 µM), for the others: top-dose activity change, negative = inhibition, most hits filed as inhibitors. hit rate 0.13% among 410,000;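 note: loss of luciferase light is scored as toxicity; % is set by controls: 0 for no effect and ±100 for the full control effect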
#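 Step one: seed cells (200 cells/uL, DMEM with 10% Nu serum, 1% pen-strep). Step two: 12-hour incubation at 37 deg C. Step three: pin 23 nL compound, incubate 24 hr. Step four: add luciferase reagent, read luminescence 12 min later.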
# BRCA1 expr up – BRCA1 expression activation. MCF7-BRCA1-FFLuc reporter, luminescence, 48 h; response scale: scaled: vehicle 0%, 10 µM genistein 100%. hit rate 1.1% among 380,000. AID 624202. Potency, µM (series often up to 46.1 µM), for inactives: top-dose activation, hits mostly activators; note: nearly all actives have a fitted effect of over 80% in size
#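 Luminescence from a BRCA1-driven firefly luciferase in MCF7 cells was the read-out, taken 15 min after substrate addition following 48 h compound exposure at 37 °C. Data were normalized to a 10 microM genistein control and DMSO vehicle.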
# Mito fusion yeast – mitochondrial division inhibition or fusion activation; Potency, µM (highest dose often 46.1 µM), for inactives: at the highest dose growth rescue (activation), hits mostly activators; S. cerevisiae fusion-defective mutant growth rescue, CellTiterGlo 48 h; hit rate 0.23% among 320,000; note: % of control where 0% means no effect; nearly all actives have a fitted effect of over 45% in size
#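 Compounds are tested for their ability to restore growth of mitochondrial fusion-defective yeast strains at non-permissive 37C in YPEG medium over 48 hours. Viability is quantified by luciferase luminescence.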
# GLP-1R agonist – activates the human GLP-1 receptor; P43220; Potency, µM (titrated, usually from 45.6 µM), without a hit: at the top dose activation, actives largely listed as activators; hit rate 0.007% among 380,000; AID 624172; HEK293 GLP-1R CRE-luciferase, luminescence, 4-6 h; cells express a hypersensitive GLP-1R form; note: % of control where 0% means no effect
# An asterisk follows results filed as active; ? = inconclusive; · = no result shown. Rows were chosen to be rich in hits. Some 2.8% of all compounds tested hit in one or more screens of this group. Calls come from the whole dose curve; as a rule, active = well fitted curve in the direction sought with a large enough effect; inconclusive = small, poorly fitted or top-dose-only effect, or another doubt; inactive = no such curve, though single readings can be large; an effect the other way counts as inactive or inconclusive. Potency is the fitted concentration of half-maximal effect.
SMILES,GLP-1R inv ag,HEK293 tox,BRCA1 expr up,Mito fusion yeast,GLP-1R agonist
COc1ccc(N2CCN(C(c3cccs3)C(C)NC(=O)c3ccc4c(c3)OCO4)CC2)cc1 (configuration not stated),-19.5%,-0.9%,-26.8%,-6.2%,0.7%
CC(Sc1nnc(CN2CCCC2)n1Cc1ccccc1)C(=O)Nc1ccccc1 (configuration not stated),7.94µM*,3.7%,-3.7%,24.6%,10.8%
CNC(=S)N1N=C(c2ccc(OC)cc2)CC1c1ccc(Cl)cc1Cl (configuration not stated),?,3.6%,-40.7%,-2.2%,11.5%
O=C(Nc1ccc(Cl)c(Cl)c1)Nc1ccccc1O,?,-22.4%,2.82µM*,-17.7%,1.8%
Oc1cccc(C2c3[nH]c4ccccc4c3CCN2Cc2ccoc2)c1 (configuration not stated),?,-6.7%,-23.7%,8.5%,-1.4%
Cc1ccccc1CS(=O)(=O)c1nnc([C@H](Cc2ccccc2)NC(=O)OC(C)(C)C)o1,10µM*,?,-36.3%,-13.7%,-17.1%
O=C(NCCNC(=O)c1ccc(Br)o1)c1ccc(Br)o1,62.8%,-2.7%,-2.0%,8.2%,3.4%
CCn1ccnc1CN(C)Cc1cn[nH]c1-c1ccc(OC)c(F)c1,10µM*,-16.6%,9.1%,0.2%,-2.7%
Cc1ccc2nc(-c3ccc(N4C(=N)SC5CS(=O)(=O)CC54)cc3)sc2c1 (configuration not stated),-0.7%,-11.3%,8.91µM*,-0.4%,0.5%
NC(=O)CN1C(=O)C2C3CCC(C3)C2C1=O (configuration not stated),-66.9%,0.8%,-10.5%,·,-5.2%
CCOc1ccc(CN2C(=O)c3ccccc3Sc3ccc(C(=O)NCCCN4CCOCC4)cc32)cc1,12.6µM*,?,-5.1%,-2.2%,-7.4%
O=C(COc1cccc(OC(F)F)c1)Nc1ccc(SC(F)F)cc1,10µM*,3.0%,-21.6%,-3.3%,9.4%
NC(=O)c1cccnc1OCC(F)(F)F,1.6%,16.0%,-11.3%,-3.7%,-4.7%
O=C1N(Cc2cccc(Cl)c2)C[C@@H]2C[C@@H](c3cccc4cccnc34)N3CCC[C@@]123,?,-11.9%,-46.4%,2.7%,5.1%
NC(=NCc1ccccc1)NC(=O)c1nc(Cl)c(N)nc1N,?,-24.2%,-30.6%,7.7%,2.5%
Nc1ncnc(Sc2ncccn2)c1[N+](=O)[O-],?,11.2µM*,-94.6%,-5.8%,-5.4%
CN(C)CCNC(=O)Nc1ccc(Cl)c(Cl)c1,11.2µM*,-10.1%,-0.3%,-7.2%,-13.9%
Cc1ccc(C(=O)NC2=NCCS2)cc1,·,·,·,5.5%,·
Cc1c(C#N)c(NC(=O)CCl)n(Cc2cccs2)c1C,5.62µM*,?,-90.5%,4.4%,-1.2%
Cc1ccc(N(Cc2ccccc2)C(=O)c2ccc(Cl)c(S(=O)(=O)N3CCOCC3)c2)cc1,11.2µM*,7.6%,-48.3%,25.2%,1.7%
Cc1cccc2cc(CN(Cc3nnnn3C3CCCCC3)C3CCCC3)c3nnnn3c12,0.8%,-14.5%,-29.8%,11.2µM*,-3.3%
COc1ccc(-c2oc3ncn(CCN4CCOCC4)c(=N)c3c2-c2ccc(OC)cc2)cc1,-9.9%,?,-60.7%,25.4%,1.1%
Cc1nn(-c2ccc(N3CCCCC3)nn2)c(C)c1CCC(=O)Nc1ccc(F)c(F)c1,?,-30.7%,2.24µM*,0.5%,3.1%
Cc1nc2scc(C)n2c(=O)c1S(=O)(=O)Nc1cccc(O)c1,4.8%,15.9%,·,·,·
CC1CN(S(=O)(=O)c2cccc(C(=O)NCc3ccc4c(c3)OCO4)c2)CC(C)O1 (configuration not stated),-32.1%,12.5%,0.6%,3.9%,0.5%
Cc1cccc(Nc2nc3c(s2)CCCC3)c1,?,?,10µM*,3.0%,4.1%
O=C(CC(c1ccco1)S(=O)(=O)c1ccccc1)c1ccc(F)cc1 (configuration not stated),22.0%,10.4%,-0.3%,3.8%,0.1%
